Experimental data from PubChem BioAssay (EPA / NIEHS).
“And” between values parts separate entries of the source, which are not always exact repeats. Identical values can stand only once. The source holds several records for some structures; these can differ, active in one and inactive in another. The source made the active and inactive calls. How the source made its calls: active means hit-call score of the fitted dose curve at least 0.9, where 1 is the maximum; inactive means score below 0.9.

Assays:
[1] = ATG_AP_2_CIS: Attagene CIS-FACTORIAL HepG2 Assay for human Activator Protein 2 (AP-2) (AID 2282932); conditions: HepG2 AP-2 cis-reporter, Attagene transcription factor profiling; actives raise or lower the signal
Procedure, shortened: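 HepG2 cells were transiently transfected with multiple cis-promoter reporter transcription units and dosed for 24 h. Reporter mRNA was measured by RT-PCR with capillary electrophoresis fluorescence; bidirectional fits relative to DMSO baseline.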

[2] = APR_HepG2_CellLoss_72hr: Apredica 72-hour HepG2 Assay for Cell Loss (AID 2282915); conditions: high-content imaging
Procedure, shortened: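 HepG2 cells were exposed for 72 hr to compounds at 0.39–200 uM (ten concentrations, duplicate) in 0.5% v/v final DMSO. Nuclei were stained with Hoechst 33342 after 3.7% formaldehyde fixation, imaged at 20x, and counted; fits bidirectional versus DMSO.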

[3] = APR_HepG2_P-H2AX_72hr: Apredica 72-hour HepG2 Assay for H2AX Phosphorylation (AID 2282916); conditions: imaging, actives raise or lower the signal;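 further: phospho-histone H2A.x immunostain intensity per cell marking DNA damage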
Procedure, shortened: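 HepG2 human liver cells were exposed for 72 hr to compounds at 0.39–200 uM (10 concentrations, duplicate per plate) in 0.5% v/v DMSO. Fixed, permeabilized cells were immunolabeled for phospho-histone H2A.x with Hoechst 33342 and imaged by HCS fluorescence; bidirectional fit versus DMSO.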

[4] = APR_HepG2_MitoMembPot_72hr: Apredica 72-hour HepG2 Assay for Mitochondrial Membrane Potential (AID 2282917); conditions: imaging, actives raise or lower the signal
Procedure, shortened: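 HepG2 cells exposed 72 h to compounds at 0.39–200 uM (0.5% v/v DMSO, duplicates); MitoTracker Red CMXRos 250 nM loaded 30 min before 3.7% formaldehyde fixation, imaged by HCS fluorescence. Bidirectional fit versus DMSO.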

[5] = APR_HepG2_MitoticArrest_72hr: Apredica 72-hour HepG2 Assay for Mitotic Arrest (AID 2282918); conditions: high-content imaging, actives raise or lower the signal
Procedure, shortened: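 High-content imaging of fixed human HepG2 cells after 72 h compound exposure (0.39–200 uM, duplicates, 0.5% DMSO); mitotic arrest scored from phospho-histone H3 and nuclear Hoechst staining relative to DMSO.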

[6] = APR_HepG2_MicrotubuleCSK_72hr: Apredica 72-hour HepG2 Assay for Microtubule CSK Stabilty (AID 2282919); conditions: HepG2 microtubule cytoskeleton, high-content imaging, actives raise or lower the signal
Procedure, shortened: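 HepG2 human liver cells were dosed for 72 h at ten concentrations from 0.39 to 200 uM in duplicate (0.5% v/v DMSO final). Fixed, permeabilized cells were immunostained for alpha-tubulin (Cy5) with a Hoechst counterstain and imaged at 20x.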

[7] = APR_HepG2_P-H2AX_24hr: Apredica 24-hour HepG2 Assay for H2AX Phosphorylation (AID 2282920); conditions: high-content imaging, actives raise or lower the signal
Procedure, shortened: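 High-content imaging of phospho-histone H2A.x immunofluorescence, nuclei counterstained with Hoechst 33342, in fixed HepG2 cells. Compounds ran 0.39–200 uM in duplicate for 24 h, final DMSO 0.5%. Signal change fitted both directions against DMSO.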

[8] = APR_HepG2_StressKinase_72hr: Apredica 72-hour HepG2 Assay for Stress Kinase (AID 2282921); conditions: HepG2 stress kinase (phospho-c-Jun) imaging, actives raise or lower the signal
Procedure, shortened: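 Cells were exposed for 72 h to ten concentrations (0.39–200 uM, duplicate) at 0.5% v/v DMSO final, then fixed with 3.7% formaldehyde, permeabilized and immunostained for phospho-c-Jun (Cy3 secondary) with Hoechst nuclear counterstain.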

[9] = APR_HepG2_StressKinase_24hr: Apredica 24-hour HepG2 Assay for Stress Kinase (AID 2282922); conditions: HepG2 stress kinase (phospho-c-Jun) imaging, actives raise or lower the signal
Procedure, shortened: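 HepG2 cells exposed 24 hr to compound at 0.39–200 uM (10 concentrations, duplicate), 0.5% v/v DMSO final. Fixed in 3.7% formaldehyde, permeabilized with Triton X-100, immunolabeled for phospho-c-Jun with Hoechst 33342; HCS fluorescence imaging, bidirectional fit versus DMSO.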

[10] = APR_HepG2_p53Act_72hr: Apredica 72-hour HepG2 Assay for p53 Activation (AID 2282923); conditions: high-content imaging, actives raise or lower the signal;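 further: average cellular p53 protein immunofluorescence intensity in HepG2 cells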
Procedure, shortened: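 Cells were dosed for 72 hr with compounds at 0.39–200 uM in duplicate (final DMSO 0.5% v/v), then fixed in 3.7% formaldehyde, permeabilized with Triton X-100 and immunostained for p53 (Cy5) with Hoechst 33342 nuclear counterstain.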

[11] = APR_HepG2_MitoMass_72hr: Apredica 72-hour HepG2 Assay for Mitochondrial Mass (AID 2282924); conditions: high-content imaging, actives raise or lower the signal;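 further: MitoTracker Red CMXRos stain intensity per cell imaged as mitochondrial mass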
Procedure, shortened: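 HepG2 cells were exposed for 72 hr to compounds at 0.39–200 uM (ten concentrations, duplicate, 0.5% v/v DMSO final). Live cells were stained with 250 nM MitoTracker Red CMXRos for 30 min, then fixed in 3.7% formaldehyde and imaged by HCS fluorescence.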

[12] = APR_HepG2_NuclearSize_72hr: Apredica 72-hour HepG2 Assay for Nuclear Size (AID 2282925); conditions: high-content imaging, actives raise or lower the signal
Procedure, shortened: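 HepG2 cells were exposed to compounds at ten concentrations from 0.39 to 200 uM (duplicate, 0.5% DMSO final) for 72 hr. After fixation in 3.7% formaldehyde, nuclei were stained with Hoechst 33342 (2 ug/mL) and imaged at 20x.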

[13] = ATG_CRE_CIS: Attagene CIS-FACTORIAL HepG2 Assay for human cAMP Responsive Element (CRE) binding protein 3 (AID 2282926); conditions: HepG2 CRE cis-reporter, Attagene multiplexed mRNA; actives raise or lower the signal
Procedure, shortened: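 Multiplexed transcription-unit reporters transfected into HepG2; 24 h dosing; RT-PCR/capillary electrophoresis fluorescence read-out; bidirectional fit vs DMSO.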

[14] = target: CCAAT/enhancer-binding protein beta (Homo sapiens) (UniProt P17676); experiment: ATG_C_EBP_CIS: Attagene CIS-FACTORIAL HepG2 Assay for human CCAAT/Enhancer Binding Protein (C/EBP) beta (AID 2282927); conditions: HepG2 Attagene cis-factorial transcription factor reporter; actives raise or lower the signal
Procedure, shortened: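 RT-PCR/capillary electrophoresis fluorescence of reporter mRNA, 24 h post-dose, in HepG2 cells carrying transfected cis-promoter reporter units. Bidirectional curve fitting against DMSO baseline captures gain or loss of signal.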

[15] = ATG_CMV_CIS: Attagene CIS-FACTORIAL HepG2 Assay for human CMV (Internal Marker) (AID 2282928); conditions: HepG2 CMV promoter reporter, transcription factor profiling; actives raise or lower the signal;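 further: endpoint acts as a background internal control marker rather than a target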
Procedure, shortened: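 HepG2 cells transiently transfected with multiple cis-regulated reporter units; 24 h compound exposure. Reporter mRNA quantified by RT-PCR, 6-FAM primer-extension labeling, HpaI digestion and capillary electrophoresis; bidirectional fitting against DMSO baseline.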

[16] = ATG_DR4_LXR_CIS: Attagene CIS-FACTORIAL HepG2 Assay for human Liver X Receptor (LXR), DR4 submotif (AID 2282929); conditions: HepG2 Attagene DR4 cis-reporter, mRNA transcription; actives raise or lower the signal
Procedure, shortened: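 HepG2 cells were transiently transfected with multiple cis-regulated reporter units and dosed for 24 hours. The DR4 reporter mRNA was quantified by RT-PCR, 6-FAM labelling and capillary electrophoresis. Bidirectional fits used DMSO as baseline.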

[17] = target: Aryl hydrocarbon receptor (Homo sapiens) (UniProt P35869); experiment: ATG_Ahr_CIS: Attagene CIS-FACTORIAL HepG2 Assay for human Aryl Hydrocarbon Receptor (Ahr) (AID 2282930); conditions: HepG2 AhR cis-factorial reporter transcription; actives raise or lower the signal
Procedure, shortened: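 HepG2 cells transiently transfected with cis-element-driven multiplexed reporter transcription units; endogenous transcription factor activity measured as reporter mRNA 24 h after dosing. RT-PCR, 6-FAM labelling, HpaI digestion, capillary electrophoresis; bidirectional fitting versus DMSO baseline.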

[18] = ATG_AP_1_CIS: Attagene CIS-FACTORIAL HepG2 Assay for human Activator Protein 1 (AP-1) (AID 2282931); conditions: HepG2 Attagene cis-factorial AP-1 reporter mRNA; actives raise or lower the signal
Procedure, shortened: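 HepG2 cells transiently transfected with cis-element-driven reporter transcription units, dosed for 24 hours. Reporter mRNA measured by RT-PCR, 6-FAM labelling, HpaI digestion and capillary electrophoresis. Bidirectional fitting against DMSO baseline.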

[19] = ATG_BRE_CIS: Attagene CIS-FACTORIAL HepG2 Assay for human Bone Morphogenetic Protein (BMP) Response Element (BRE) (AID 2282933); conditions: HepG2 BMP response element reporter, Attagene transcription factor profiling; actives raise or lower the signal
Procedure, shortened: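 Endogenous transcription factor activity at a BMP response element was monitored in transfected HepG2 cells 24 h after dosing. Fluorescent RT-PCR products were resolved by capillary electrophoresis, and activity was fitted in both directions versus DMSO.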

[20] = target: Retinoic acid receptor alpha (Homo sapiens) (UniProt P10276); experiment: ATG_DR5_RAR_CIS: Attagene CIS-FACTORIAL HepG2 Assay for human Retinoic Acid Receptor Alpha (RARE), DR5 submotif (AID 2282934); conditions: HepG2 Attagene cis-factorial RARE DR5 reporter, mRNA; actives raise or lower the signal;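 on AC50: reporter responds to endogenous RAR alpha beta and gamma in HepG2 not RARA alone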
Procedure, shortened: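 HepG2 cells transiently transfected with multiplexed reporter units under cis (DR5 RARE) promoters, so endogenous transcription factor activity is measured. After 24 h compound exposure, reporter mRNA is quantified by RT-PCR with fluorescent labelling and capillary electrophoresis; bidirectional fitting versus DMSO.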

Measured: AC50

Retinoic acid receptor alpha (Homo sapiens), sequence (P10276 whole entry, looked up): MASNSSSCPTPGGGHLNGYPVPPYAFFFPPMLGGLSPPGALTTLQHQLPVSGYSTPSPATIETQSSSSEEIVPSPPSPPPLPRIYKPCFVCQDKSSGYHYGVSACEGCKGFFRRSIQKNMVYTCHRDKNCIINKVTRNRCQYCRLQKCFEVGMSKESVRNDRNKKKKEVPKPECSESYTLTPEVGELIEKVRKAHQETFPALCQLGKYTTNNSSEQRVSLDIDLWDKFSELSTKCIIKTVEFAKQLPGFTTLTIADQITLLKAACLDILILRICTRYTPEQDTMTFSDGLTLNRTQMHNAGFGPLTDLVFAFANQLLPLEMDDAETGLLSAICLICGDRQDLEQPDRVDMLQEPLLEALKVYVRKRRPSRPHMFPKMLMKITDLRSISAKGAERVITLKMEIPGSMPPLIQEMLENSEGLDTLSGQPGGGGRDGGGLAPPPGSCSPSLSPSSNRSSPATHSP
CCAAT/enhancer-binding protein beta (Homo sapiens), sequence (P17676 whole entry, looked up): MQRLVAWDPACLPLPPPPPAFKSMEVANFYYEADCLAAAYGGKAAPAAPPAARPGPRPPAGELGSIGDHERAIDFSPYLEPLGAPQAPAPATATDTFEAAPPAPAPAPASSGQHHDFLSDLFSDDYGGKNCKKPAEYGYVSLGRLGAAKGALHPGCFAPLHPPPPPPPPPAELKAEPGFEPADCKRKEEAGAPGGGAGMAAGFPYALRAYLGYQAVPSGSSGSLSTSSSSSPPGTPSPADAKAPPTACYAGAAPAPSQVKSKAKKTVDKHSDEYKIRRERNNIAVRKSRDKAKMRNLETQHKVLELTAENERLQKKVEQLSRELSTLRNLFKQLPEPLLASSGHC
Aryl hydrocarbon receptor (Homo sapiens), sequence (P35869 whole entry, looked up): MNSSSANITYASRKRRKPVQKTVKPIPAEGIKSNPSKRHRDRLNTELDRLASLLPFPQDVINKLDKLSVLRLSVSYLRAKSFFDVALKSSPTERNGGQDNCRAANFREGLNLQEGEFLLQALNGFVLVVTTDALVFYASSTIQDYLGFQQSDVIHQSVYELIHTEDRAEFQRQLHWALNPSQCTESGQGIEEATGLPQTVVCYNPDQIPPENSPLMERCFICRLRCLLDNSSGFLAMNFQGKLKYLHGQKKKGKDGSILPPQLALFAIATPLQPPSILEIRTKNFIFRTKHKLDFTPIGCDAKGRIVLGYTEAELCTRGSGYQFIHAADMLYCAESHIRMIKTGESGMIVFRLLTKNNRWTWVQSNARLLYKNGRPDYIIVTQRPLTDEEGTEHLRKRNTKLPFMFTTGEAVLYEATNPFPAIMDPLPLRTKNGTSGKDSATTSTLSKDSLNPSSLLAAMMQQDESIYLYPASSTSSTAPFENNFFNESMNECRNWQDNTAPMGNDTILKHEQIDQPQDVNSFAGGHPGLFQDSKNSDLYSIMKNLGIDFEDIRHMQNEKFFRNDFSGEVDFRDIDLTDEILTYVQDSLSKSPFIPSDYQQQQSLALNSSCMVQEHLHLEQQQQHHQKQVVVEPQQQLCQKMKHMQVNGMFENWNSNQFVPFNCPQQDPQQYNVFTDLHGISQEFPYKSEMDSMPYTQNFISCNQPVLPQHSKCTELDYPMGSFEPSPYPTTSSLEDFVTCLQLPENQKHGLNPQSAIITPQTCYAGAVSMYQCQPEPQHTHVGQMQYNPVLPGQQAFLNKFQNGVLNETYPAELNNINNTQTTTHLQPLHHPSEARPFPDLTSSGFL

C=CCC1=C(C)C(OC(=O)C2C(C=C(C)C)C2(C)C)CC1=O (stereo unspecified)
inactive: [1]

N#CC(CCc1ccc(Cl)cc1)(Cn1cncn1)c1ccccc1 (stereo unspecified)
active: [7] 111 µM | [18] 26.7 µM
inactive: all other assays above

CCCCOC(=O)c1ccccc1C(=O)OCCCC
inactive: [2] | [3] | [4] | [5] | [6] | [7] | [8] | [9] | [10] | [11] | [12] | [13] | [14] | [15] | [16] | [17] | [18] | [1] | [19] | [20]
active: [16] 177 µM | [18] 68.2 µM and 85.6 µM

C#CCOS(=O)OC1CCCCC1Oc1ccc(C(C)(C)C)cc1 (stereo unspecified)
active: [2] 3.12 µM | [4] 3.43 µM | [6] 2.25 µM | [13] 0.994 µM | [14] 0.658 µM | [18] 1.55 µM | [19] 1.16 µM
inactive: all other assays above

COP(N)(=O)SC (stereo unspecified)
inactive: all assays above

C=CC1(C)OC(=O)N(c2cc(Cl)cc(Cl)c2)C1=O (stereo unspecified)
not listed: [20]
inactive: all other assays above

COc1ccc(C(c2ccc(OC)cc2)C(Cl)(Cl)Cl)cc1
inactive: [4] | [7] | [8] | [9] | [11] | [12] | [13] | [14] | [15] | [16] | [17] | [18] | [1] | [19] | [20]
active: [2] 72.7 µM | [3] 98.2 µM | [5] 65 µM | [6] 71 µM | [10] 76.4 µM | [17] 15.2 µM | [18] 39.8 µM and 59.5 µM and 34.4 µM | [19] 29.7 µM and 15.5 µM | [20] 19.7 µM

CCON=C(CC)C1=C(O)CC(c2c(C)cc(C)cc2C)CC1=O (stereo unspecified)
inactive: all assays above

COc1nc(C)nc(NC(=O)NS(=O)(=O)c2ccccc2CCC(F)(F)F)n1
inactive: all assays above

CCCCNC(=O)n1c(NC(=O)OC)nc2ccccc21
active: [2] 8.47 µM | [7] 23.6 µM | [9] 45.6 µM | [11] 13 µM
inactive: all other assays above

CCCCC(CC)COC(=O)c1ccccc1C(=O)OCC(CC)CCCC (stereo unspecified)
inactive: all assays above

CC1COC(Cn2cncn2)(c2ccc(Oc3ccc(Cl)cc3)cc2Cl)O1 (stereo unspecified)
active: [2] 10.6 µM | [4] 52.6 µM | [6] 32.6 µM | [11] 60.6 µM | [13] 1.6 µM | [14] 0.829 µM | [18] 4.29 µM | [19] 1.71 µM
inactive: all other assays above
